Reference: PubChem BioAssay AID1851 (National Center for Advancing Translational Sciences (NCATS), 2009)
“And” between values parts separate entries of the source, which are not always exact repeats. Equal entries are not always repeated. Among all 16,000 compounds or so, about 2,600 (16%) were called active. Roughly 20% stayed inconclusive and do not appear here. Calls come from the whole dose curve; as a rule, active = well fitted curve in the direction sought with a large enough effect; inconclusive = small, poorly fitted or top-dose-only effect, or effect the other way; inactive = no such curve, though single readings can be large or run the other way. The list is a sample of the results.

Each compound was assayed against Cytochrome P450 2D6 (Homo sapiens) (UniProt P10635) (assay: Cytochrome panel assay with activity outcomes). Details: recombinant CYP, pro-luciferin dealkylation, luminescence, p450-cyp2d6; series mostly up to 57.1 µM; activity, negative = inhibition: at the top concentration.
Cytochrome P450 2D6 (Homo sapiens), sequence (P10635 whole entry, looked up): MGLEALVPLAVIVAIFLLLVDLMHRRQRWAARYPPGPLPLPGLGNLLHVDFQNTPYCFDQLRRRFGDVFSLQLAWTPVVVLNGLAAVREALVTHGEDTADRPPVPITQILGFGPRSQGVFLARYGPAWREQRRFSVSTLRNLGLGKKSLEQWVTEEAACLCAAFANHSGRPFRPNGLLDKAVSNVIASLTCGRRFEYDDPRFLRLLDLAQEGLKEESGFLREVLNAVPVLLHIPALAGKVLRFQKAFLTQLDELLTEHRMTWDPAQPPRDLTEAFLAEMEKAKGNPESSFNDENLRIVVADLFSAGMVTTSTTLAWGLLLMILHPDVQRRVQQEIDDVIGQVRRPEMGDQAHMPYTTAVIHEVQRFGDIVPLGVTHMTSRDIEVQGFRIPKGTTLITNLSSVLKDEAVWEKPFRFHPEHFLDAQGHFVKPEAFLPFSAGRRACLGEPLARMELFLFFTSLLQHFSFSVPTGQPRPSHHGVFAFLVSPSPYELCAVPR
% is set by controls: 0 for no effect and ±100 for the full control effect.

activity, negative = inhibition, inactive:
Cc1cccc(Nc2ccccc2C(=O)O)c1C -1.23% [at 25.6 µM], COc1ccc(O)c(/C=N/NC(=O)CSc2nnc(C)n2-c2ccccc2)c1 -4.14%, C#CCCCO/N=C1/C[C@@H](O)[C@@H](O)[C@@H]2[C@@H]3C(=O)N(Cc4ccccc4)C(=O)[C@H]3CC[C@H]12 15.7% [at 11.4 µM], CC1(C)c2ssc(=S)c2-c2ccccc2N1C(=O)CSC1=NCCS1 -7.47%, CC1CCCC(NC(=O)C2CCN(S(=O)(=O)N3CCOCC3)CC2)C1C (configuration not stated) 24.2%, CC(C)N(Cc1ccccc1)S(=O)(=O)c1n[nH]c(C(C)(C)C)n1 14.9% [at 11.4 µM], C=CCn1c(=O)c2c(nc(Br)n2Cc2ccccc2Cl)n(C)c1=O -6.43%, COCCNc1nc(-c2ccc(C(=O)N(C)C)cc2)nc2ccccc12 -9.46%, O=C(c1cnccn1)N1CCC2(CC1)CN(c1ccccc1)C2 12.2%, c1ccc2c(CSCc3cccc4ccccc34)cccc2c1 9.11% [at 11.4 µM], COc1ccc2[nH]c(=O)c(CN(CCO)C(=O)c3cccs3)cc2c1 5.47%, Cc1ccc(/C=N\NC(=O)c2cc(OCC(F)(F)F)ccc2OCC(F)(F)F)cc1 21.6%, CCN(CC)C(=O)C1CC(=O)N(c2ccc(OC)cc2)C1c1ccc(OC)cc1 (configuration not stated) 4.78%, O=C(O)C[C@H](Cc1ccccc1)C(=O)O 6.15% [at 11.4 µM], CCn1c(SCc2ccc(C(=O)Nc3nccs3)cc2)nnc1-c1ccc(NC(C)=O)cc1 -29.1%, Cc1nc2cnc(N3CCNCC3)nc2n(-c2ccccc2)c1=O -1.85%, O=C(CSc1cccc2cccnc12)OCC(=O)c1ccccc1 -14%, Cc1ccc(CSc2nc3c(c(SCC(=O)O)n2)CCCC3)cc1 22.3%, N#CCCn1c(=O)c(-c2ccccc2)nc2cnc(Oc3cccc(Cl)c3)nc21 2.25%, N#Cc1c(-c2ccccc2)nc2n(c1=O)CCS2 0.549%, O=C(C(Cc1ccccc1)N1C(=O)C2C3CCC(C3)C2C1=O)N1CCCCC1 (configuration not stated) -5.07%, O=C(O)[C@@H]1[C@@H]2C[C@H]([C@@H](Br)[C@H]2N2C(=O)CCC2=O)[C@@H]1C(=O)O -2.86% [at 11.4 µM], COC(=O)Cc1c(C)nc2nc(NCc3ccccc3OC)[nH]n2c1=O -2.97%, O=C1Nc2cc(C(=O)N3CCOCC3)ccc2SC1N1CCOCC1 (configuration not stated) 22.1%, Nc1nc2c(c(=O)[nH]1)N(C=O)[C@H](CNc1ccc(C(=O)N[C@@H](CCC(=O)O)C(=O)O)cc1)CN2 2.81% [at 25.6 µM], CC(C)Cc1nnc(NC(=O)c2ccc([N+](=O)[O-])cc2)s1 -2.73%, O=C(O)c1nc(-c2ccccc2)[nH]c1C(=O)O -20.9% [at 11.4 µM], CN(C)C(=O)c1ccc(-c2cncnc2NCc2cccnc2)cc1 -19.7%, COc1ccccc1CNc1cc(-c2cccc(NS(C)(=O)=O)c2)ncn1 -17.4%, FC(F)(F)c1cc(CN2CC3(CCNCC3)C2)cc(C(F)(F)F)c1 -16.5%, Cc1ccc(C(=O)NC2CCCCC2)cc1 9.04%, CCNc1ncc2nc(-c3ccccc3)c(=O)n(C)c2n1 -0.71%, COc1ccc(C(=O)Nc2cc(C(C)=O)c(/C=C/N(C)C)oc2=O)cc1 -2.29%, N#Cc1ccc(CN2CCCC3(CCN(C(=O)c4ccncc4)CC3)C2)cc1 7.01%, CSc1nc(C)c2c(n1)N(c1ccc(C(F)(F)F)cc1)CC2 7.98%, CC(=O)NCCC(=O)Nc1sc2c(c1-c1nc3ccccc3[nH]1)CCCC2 -28.3%, CO[C@@H]1COC(=O)[C@@H](CCSC)NC(=O)C/C=C\[C@@H](C)COC(=O)CCC[C@H]1C 6.34% [at 11.4 µM], COc1ccc(CNC(=O)c2csc(Cc3ccc(OC)cc3)n2)cc1 -26.3%, Cc1nn(-c2ccccc2)c2c1C(c1ccc(O)c(O)c1)N1C(=N2)C(Nc2ccccc2)=Nc2ccccc21 (configuration not stated) -1.07%, O=C(O)CONC(=O)c1cc(OCC(F)(F)F)ccc1OCC(F)(F)F 20.2%, C[C@H]1CN(CCO)CCN1c1ccccc1 11.2% [at 11.4 µM], Cn1cc(-c2nc3cnc(N4CCNCC4)nc3n(C3CC3)c2=O)c2ccccc21 -14.8%, c1ccc(C2=NN[C@@H]3c4ccccc4-c4ccccc4N3C2)cc1 -17.6% [at 11.4 µM], CSc1nc(C)c2c(n1)N(c1ccc(C(C)C)cc1)CC2 -7.45%, Cc1c(NC(=O)C23CC4CC(CC(C)(C4)C2)C3)c(=O)n(-c2ccccc2)n1C 10.1%, COCCNC(=O)CCn1c(=O)oc2ccccc21 28.9%, Cc1ccc(Oc2cc(N3CCOCC3)nc(-c3ccccc3)n2)cc1 -11.2%, CN(Cc1ccco1)c1cc(-c2ccccc2Cl)ncn1 -15.6%, O=C1Nc2ccc(F)cc2C12SCCS2 -4.91%, COC(=O)C/C=C\[C@@H](C)[C@@H]1C=C[C@H](OC(C)=O)[C@H](COC(C)=O)O1 13.8% [at 11.4 µM], Cc1ccc(NC(=O)N/C=C/c2ccco2)cc1C -29.6%, C[C@](N)(C(=O)O)c1ccc(-c2nn[nH]n2)cc1 -0.522%, O=C1C2Sc3[nH]c(=O)sc3C(c3ccccc3)C2C(=O)N1c1ccccc1 (configuration not stated) -14.8%, CS(=O)(=O)Nc1cccc(-c2ccc3ncnc(NCCN4CCOCC4)c3c2)c1 -8.45%, O=C(O)[C@H]1C[C@@H](CP(=O)(O)O)CCN1 -19.6%, Cc1cc(C)c2c(=O)[nH]c(SCC(=O)N(C)C)nc2n1 4.04%, N#C/C(=C(/O)CN1CCCCC1)c1nc(-c2ccc(Cl)cc2)cs1 2.79%, CC(C)NC(=O)N1CC[C@@]2(CCCN(C(=O)c3cccn3C)C2)C1 6.81%, O=C(COc1ccc([N+](=O)[O-])cc1)NN=C1CCCC1 -17.7%, O=C(O)[C@H]1CCCC[C@@H]1c1c2ccc(=O)c(O)c-2oc2c(O)c(O)ccc12 -0.179% [at 11.4 µM], Nc1cc(Cl)ccc1Oc1ccccc1 -14.5%, CC(/C=N/NC(=O)c1cccc([N+](=O)[O-])c1)=C\c1ccccc1 -0.219%, Cc1nn(C(C)C(=O)Nc2ccc(Cl)cn2)c(C)c1[N+](=O)[O-] (configuration not stated) -6.4%, Cc1ccc(CN(C(=O)c2cc3ccccc3oc2=O)C2CCS(=O)(=O)C2)cc1 (configuration not stated) 7.86%, C[C@]1(O)CC[C@H]2[C@H]3CC=C4N5CCN=C5CC[C@@]4(C)[C@H]3CC[C@@]21C -4.3% [at 11.4 µM], CCN1C(=O)[C@H]2[C@H]3[C@H](O)[C@H](O)C/C(=N/OC[C@@H](O)COCc4ccco4)[C@@H]3CC[C@@H]2C1=O 19.4% [at 11.4 µM] and 13.7% [at 11.4 µM], C/C(N)=C(/C#N)C(=O)COc1ncnc2ccc(Br)cc12 -0.639%, O=c1[nH][nH]c(C(F)(F)F)c1C=Nc1cccc(Cl)c1 -0.732%, COC(=O)CSc1cc(C(F)(F)F)nc(-c2ccccn2)n1 6.24%, CC(C)NC(=O)N1CC[C@@]2(CCCN(C(=O)c3csnn3)C2)C1 0.0943%, CN(C)CCNc1ncnc2c1sc1nc(N3CCOCC3)c3c(c12)CC(C)(C)SC3 -6.95%, Nc1ncnc2c1ncn2CCCCC(=O)O -3.98% [at 11.4 µM], Cc1cc(N2CCOCC2)ccc1/C=C1\SC(=O)N(C(C)C)C1=O -6.56%, CCCCOC1(c2ccccc2)OC(=O)c2ccccc21 (configuration not stated) -1.34%, CCNc1ncc2nc(C)c(=O)n(CCc3ccccc3)c2n1 -11.9%, O=C(CCS(=O)(=O)c1cccc2nsnc12)NC1CCCCC1 -19.1%, COc1ccc(C(=O)N2CCC[C@@]3(CCN(Cc4ccc(C#N)cc4)C3)C2)cc1 -17.5%, COc1ccc(C(=O)N2CCC[C@@]3(CCN(c4cccc(-c5ccccc5)c4)C3)C2)cc1 -6.88%, COc1ccc(-n2c(=O)c(CCc3ccccc3)nc3cnc(N4CCN(C)CC4)nc32)cc1 -5.66%, Cc1c(NC(=O)/C=C/c2cn(-c3ccccc3)nc2-c2ccc(F)cc2)c(=O)n(-c2ccccc2)n1C -0.729%

AC50, active:
C/C(=C\c1ccc(C(=O)O)cc1)c1ccc2c(c1)C(C)(C)CCC2(C)C 0.0126 µM, CCCCN1CCCC[C@H]1C(=O)Nc1c(C)cccc1C 0.501 µM, CS(=O)(=O)N1CCC[C@@]2(CCN(C(c3ccccc3)c3ccccc3)C2)C1 3.98 µM, CN(Cc1ccco1)c1ncncc1-c1ccccc1Cl 12.6 µM, N/N=C1/c2ccccc2N[C@H]1OC(=O)Nc1ccccc1 3.16 µM, CC1CCN(CC(=O)Nc2cccc([N+](=O)[O-])c2)CC1 5.62 µM, CCC1CCCCN1CCn1c(=S)[nH]c2cc(OC)c(OC)cc2c1=O (configuration not stated) 0.178 µM, COC(=O)N1CCC[C@@]2(CCN(C(=O)Nc3cccc(F)c3)C2)C1 10 µM, O=C(Nc1cccc(F)c1)N1CCCC2(CCN(S(=O)(=O)c3ccccc3)CC2)C1 12.6 µM, Cc1cc(S(=O)(=O)NCCCN2CCOCC2)ccc1F 12.6 µM, O=C1CC(c2ccc3c(c2)OCO3)Sc2nc3ccccc3n21 (configuration not stated) 8.91 µM, Cc1cccc(NC(=O)Cn2c(=O)n3nc(CCn4nc(C)cc4C)nc3c3ccccc32)c1 14.1 µM, CN(C)Cc1ccccc1-c1cc(-n2ccnc2)ncn1 2.51 µM, O=C(Nc1cccc(Cl)c1)N1CCN2C(=O)c3ccccc3C12c1ccccc1 (configuration not stated) 10 µM, c1ccc(-n2cnc3cc(NCc4cccs4)ccc32)cc1 1.12 µM, O=c1onc(-c2cccs2)n1Cc1ccccc1 11.2 µM, CCCCCN=c1ccn(Cc2ccccc2)c2ccccc12 10 µM, Cc1ccc(C(=O)N2CCN(C3c4cccc5cccc(c45)C3NS(=O)(=O)c3ccccc3)CC2)cc1 (configuration not stated) 2.82 µM, Clc1ccc(Cn2c(-c3cccnc3Cl)nc3ccccc32)c(Cl)c1 7.94 µM

AC50, inactive:
CCCC/C=C/C(NC(=O)c1ccccc1)c1ccccc1 (configuration not stated), Cc1ccc(N=Nc2c(=O)[nH]n3c(C)cc(C)nc23)cc1, Cc1cc(N)n(-c2ccc3ccccc3c2)n1
